Test results reported in PubChem BioAssay AID2429 (National Center for Advancing Translational Sciences (NCATS), 2010).
The other results are listed elsewhere or left out. Calls of active or inactive are those of the source. The call rests on the fitted dose curve.

Molecular target: 15-hydroxyprostaglandin dehydrogenase [NAD(+)] (Homo sapiens) (UniProt P15428)
Assay: Confirmation qHTS Assay for Inhibitors of HPGD (15-Hydroxyprostaglandin Dehydrogenase)
Settings: recombinant HPGD, NADH fluorescence, PGE2 substrate
Text: Assay Overview: Human 15-Hydroxyprostaglandin dehydrogenase (HPGD) catalyzes the inactivation of prostaglandin E2, and plays a major role in cancer biology by antagonizing the oncogenic potential of cyclooxygenase type 2 (COX2). Assays are available, based on absorbance/fluorescence increase of NADH with the substrate 15-OH prostaglandin E2. Inhibition of HPGD activity was screened by utilizing prostaglandin as an electron donor and NAD+ as an electron acceptor/cofactor. An increase in the fluorescence intensity due to conversion of NAD+ to NADH was used to measure the enzyme activity. This assay is a confirmation screen of primary qHTS protocol (See AID 894). References 1. Myung SJ, Rerko RM, Yan M, Platzer P, Guda K, Dotson A, Lawrence E, Dannenberg AJ, Lovgren AK, Luo G, Pretlow TP, Newman RA, Willis J, Dawson D, Markowitz SD. 15-Hydroxyprostaglandin dehydrogenase is an in vivo suppressor of colon tumorigenesis. Proc Natl Acad Sci U S A. 2006 Aug 8;103(32):12098-102. 2. Yan M, Rerko RM, Platzer P, Dawson D, Willis J, Tong M, Lawrence E, Lutterbaugh J, Lu S, Willson JK, Luo G, Hensold J, Tai HH, Wilson K, Markowitz SD. 15-Hydroxyprostaglandin dehydrogenase, a COX-2 oncogene antagonist, is a TGF-beta-induced suppressor of human gastrointestinal cancers. Proc Natl Acad Sci U S A. 2004 Dec 14;101(50):17468-73. 3. Yang L, Amann JM, Kikuchi T, Porta R, Guix M, Gonzalez A, Park KH, Billheimer D, Arteaga CL, Tai HH, Dubois R, Carbone DP, Johnson DH. Inhibition of Epidermal Growth Factor Receptor Signaling Elevates 15-Hydroxyprostaglandin Dehydrogenase in Non-Small-Cell Lung Cancer. Cancer Res. 2007 Jun 15;67(12):5587-5593. NIH Chemical Genomics Center [NCGC] Structural Genomics Consortium [SGC]
Buffer: 50 mM Tris-HCl, 0.01% Tween 20, pH 8. Enzyme Buffer: 50 mM Tris-HCl, 0.5 mM NAD+ and 0.01% Tween 20, pH 8. Reagents/Controls: Buffer in columns 3 and 4 as negative control (no enzyme). Substrate/cofactor solution: 1 mM NAD+ and 30 uM prostaglandin (Sigma, prostaglandin E2, # P5640) final concentrations dispensed throughout the plate. Enzyme: 20 nM HPGD final concentration in columns 1, 2, 5-48. Column 1 and 2 is neutral (100% activity). A titration of control inhibitor GW5074 (G6416 Sigma-Aldrich, St. Louis, MO) top concentration 10 mM in DMSO, then 1:2 dilution for a total of 16 concentrations in duplicate) was pin-transferred into column 2. Assay Steps: Three uL of enzyme were dispensed to 1536-well Greiner black solid bottom plates. Compounds and control inhibitor (23 nL) were transferred via Kalypsys PinTool. The plates were incubated for 15 min at room temperature, and then 1 uL of substrate/cofactor solution was added to start the reaction. The plates were immediately transferred to and read 5 times every 30 seconds on ViewLux High-throughput CCD imager (Perkin-Elmer) using 360 nm excitation and 450 nm emission fluorescence protocol. The fluorescence intensity difference between the last and the first time points was used to compute reaction progress.

Sequence of 15-hydroxyprostaglandin dehydrogenase [NAD(+)] (Homo sapiens) (P15428 whole entry, looked up): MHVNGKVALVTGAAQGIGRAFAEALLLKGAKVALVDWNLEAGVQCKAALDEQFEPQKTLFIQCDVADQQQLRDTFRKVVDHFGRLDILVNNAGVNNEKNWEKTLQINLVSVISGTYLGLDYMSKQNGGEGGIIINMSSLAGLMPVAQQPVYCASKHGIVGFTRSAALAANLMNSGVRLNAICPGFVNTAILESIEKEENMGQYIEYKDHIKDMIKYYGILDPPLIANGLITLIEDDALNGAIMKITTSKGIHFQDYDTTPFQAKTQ

Row | SMILES | Potency
1 | CC1CCN(C(=O)c2ccc(CSc3ccc(Cl)cc3)cc2)CC1 | 0.631 µM (active)
2 | CN(c1ccc(C(=O)N2CCc3ccccc3C2)cc1)S(C)(=O)=O | 14.1 µM (active)
3 | O=C(c1ccc(CSc2ccccc2)cc1)N1CCCCCC1 | 0.224 µM (active)
4 | Cc1ccnc(-n2sc3ccccc3c2=O)n1 | 3.16 µM (active)
5 | CC1CCN(C(=O)c2cc3nc(C4CC4)cc(C(F)(F)F)n3n2)CC1 | 3.98 µM (active)
